The record followed here is ChEMBL document CHEMBL4513141, “CO-ADD screening of NIH (USA) - Clinical Collection” (2021).

As usually defined, the Inhibition is the relative decrease from the control value, in per cent. High values mean strong suppression, low ones little suppression.

Structures are written as SMILES. Results with a measured potency or affinity are listed apart.

This assay concerns Escherichia coli. The settings on record: Concentration 20 uM; ASSAY_TEST Inhibition of Bacterial Growth; detection method Absorption (OD600); MEDIA CAMHB; plate type 384well; NBS; CORNING #3640; time 18 hr.
Take `COc1cc(C)c(/C=C/C(C)=C/C=C/C(C)=C/C(=O)O)c(C)c1C` [ACITRETIN]: the Inhibition was found to be 4.27%. Turning to `Cc1[nH]cnc1CN1CCc2c(c3ccccc3n2C)C1=O.Cl` [ALOSETRON HYDROCHLORIDE], the Inhibition worked out at 9.19%. Molecule `CC(=O)S[C@@H]1CC2=CC(=O)CC[C@]2(C)[C@H]2CC[C@@]3(C)[C@@H](CC[C@@]34CCC(=O)O4)[C@H]12` [SPIRONOLACTONE] yielded an Inhibition of 5.07%. Molecule `Cc1cccc(C)c1NC(=O)C(C)N` (centres undefined) [TOCAINIDE] returned an Inhibition of 3.98%.
